Calls of active or inactive are those of the source.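 Rule for the calls, unless noted: active = inhibition at or above 50% at 10 µM; inactive = inhibition below 50%.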
How the values were obtained:
[1] = inhibitors of TNFa-induced NFkB p65 translocation, primary screen, imaging, HUVEC, MLSMR starter and 10KST1 sets (AID 438;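 active = inhibition above 20% together with a positive visual image hit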;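 note: compound added about 3h40 before a 20 min TNFalpha stimulation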;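 for inhibition: signal is the nuclear over cytoplasmic p65 intensity ratio per well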); conditions: HUVEC TNFa-induced p65 nuclear translocation; cell count: measured here: nuclei count (cytotoxicity indicator), at 2.08 µM; inhibition: at 2 µM, stronger effect = higher value, 0% TNFa-plus-vehicle, 100% no-TNFa wells
[2] = reduction of polyQ htt aggregates in cells – imaging, exon1htt(103Q)mCFP cells, high-content imaging, primary screen (AID 483;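 active = visual image review flags a hit and inhibition of aggregation exceeds 20%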;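 note: compound exposure lasted 3 days before fixation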;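 for nuclei count: percent of the per-plate median nuclei count of sample wells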); conditions: exon1htt(103Q)mCFP cell line, aggregate imaging, at 2 µM; inhibition of aggregation: stronger effect = higher value; nuclei count: measured here: cell count, toxicity
[3] = endothelial E-selectin expression blockers – imaging, HUVEC, immunofluorescence, MLSMR starter and 10KST1 sets, primary screen (AID 487;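 active = visually confirmed hit in the image check and inhibition above 20%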;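 for inhibition: signal is fraction of cell area covered by stained E-selectin grains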;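 for nuclei count: 100% = median nuclei count of all wells on the same plate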); conditions: HUVEC TNFalpha-induced E-selectin immunofluorescence imaging, at 2 µM; inhibition: stronger effect = higher value; nuclei count: measured here: cell number, toxicity
[4] = molecular target: Voltage-gated potassium channel subunit beta-2 (Rattus norvegicus) (UniProt P62483); assay: inhibitors of rat Kvbeta2 reductase activity – biochemical, NADPH fluorescence, primary screen (AID 622;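 active = fluorescence slope higher than the sample average by over 3 SD, cut at about -0.22 in these data, passing the limit was not always enough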;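 note: slope of raw intensity against log time taken from 70 to 1610 s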); conditions: recombinant KvBeta, 4-cyanobenzaldehyde reduction, at 10 µM, stronger effect = higher value
[5] = molecular target: Voltage-gated potassium channel subunit beta-2 (Rattus norvegicus) (UniProt P62483); assay: enhancers of rat Kvbeta2 NADPH turnover – biochemical, NADPH fluorescence, primary screen (AID 623;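 active = NADPH fluorescence slope more negative than the mean of all samples by about 3 SD, 99.7% confidence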;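 note: fluorescence intensity change per second fitted from 20 to 320 s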); conditions: Recombinant KvBeta, NADPH fluorescence decrease slope, 10 min; at 10 µM; stronger effect = lower value
[6] = molecular target: Alpha-2C adrenergic receptor (Homo sapiens) (UniProt P18825); assay: compounds altering alpha2C-coupled GIRK flux – cell-based, HEK293 alpha2C/GIRK1/2, thallium flux, primary screen (AID 624;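 active = fluorescence slope after compound addition differing from the mean of all screened samples at 99.7% confidence, in either direction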;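 note: slope of fluorescence ratio to pre-addition baseline per second over 15 to 24 s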); conditions: thallium flux BTC fluorescence, at 10 µM, actives lie on both sides
[7] = blockers of RIG-like receptor reporter activation – cell-based, Sendai virus stimulus, luciferase, 10K MLSCN set, TLR/RLR signaling modifier project, primary screen (AID 602276); conditions: HEK293 RL24 IRF3 luciferase reporter, at 10 µM, stronger effect = higher value;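 note: firefly luciferase from ISG56 promoter only with Renilla not read in this screen; 0% = Sendai virus plus DMSO and 100% = medium plus DMSO without virus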
[8] = TLR3 IRF3 reporter activation blockers – cell-based, poly I:C stimulus, luciferase, 10K MLSCN set, primary screen (AID 602277;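 active = inhibition of the reporter signal at or above 50%; inactive = inhibition below 50%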); conditions: HEK293-TLR3 RL24 IRF3 luciferase reporter, at 10 µM, stronger effect = higher value

Alpha-2C adrenergic receptor (Homo sapiens), sequence (P18825 whole entry, looked up): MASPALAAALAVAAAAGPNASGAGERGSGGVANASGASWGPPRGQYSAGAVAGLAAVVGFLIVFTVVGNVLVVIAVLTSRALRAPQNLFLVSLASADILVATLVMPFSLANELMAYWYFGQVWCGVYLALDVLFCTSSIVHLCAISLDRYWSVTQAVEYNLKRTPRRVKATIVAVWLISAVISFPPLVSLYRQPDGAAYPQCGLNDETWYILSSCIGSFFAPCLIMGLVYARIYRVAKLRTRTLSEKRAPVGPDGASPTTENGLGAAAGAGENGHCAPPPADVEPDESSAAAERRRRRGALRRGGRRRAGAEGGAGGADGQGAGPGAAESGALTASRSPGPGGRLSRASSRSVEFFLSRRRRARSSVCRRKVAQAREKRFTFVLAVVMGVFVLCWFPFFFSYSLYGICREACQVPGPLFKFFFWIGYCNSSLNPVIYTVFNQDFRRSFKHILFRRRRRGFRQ
Voltage-gated potassium channel subunit beta-2 (Rattus norvegicus), sequence (P62483 whole entry, looked up): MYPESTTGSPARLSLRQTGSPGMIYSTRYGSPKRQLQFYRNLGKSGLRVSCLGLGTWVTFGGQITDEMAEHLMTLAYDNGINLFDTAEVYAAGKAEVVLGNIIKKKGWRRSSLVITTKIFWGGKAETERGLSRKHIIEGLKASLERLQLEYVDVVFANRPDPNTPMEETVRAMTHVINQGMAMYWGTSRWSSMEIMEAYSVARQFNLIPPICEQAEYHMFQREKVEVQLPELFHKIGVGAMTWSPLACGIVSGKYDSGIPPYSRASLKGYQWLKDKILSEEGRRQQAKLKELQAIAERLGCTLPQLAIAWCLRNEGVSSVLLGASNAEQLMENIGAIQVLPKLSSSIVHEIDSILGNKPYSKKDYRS

SMILES: Cc1ccc2oc(-c3ccccc3C(=O)O)cc(=O)c2c1
- cell count [1]: 363
- inhibition [1]: 10.8% (inactive)
- inhibition of aggregation [2]: 2.4% (inactive)
- nuclei count [2]: 107%
- inhibition [3]: -59.4% (inactive)
- nuclei count [3]: 125%
- fluorescence slope [4]: -0.627 (inactive)
- NADPH fluorescence slope [5]: -1.2e-05 (inactive)
- slope [6]: 0.00399 (inactive)
- inhibition [7]: 12.1% (inactive)
- inhibition [8]: 5.36% (inactive)

SMILES: CCC1(C)Cc2c(C#N)c(N)n(N)c(=S)c2CO1 (stereo not drawn)
- cell count [1]: 795
- inhibition [1]: 1.1% (inactive)
- inhibition of aggregation [2]: -11.2% (inactive)
- nuclei count [2]: 97.6%
- inhibition [3]: -97% (inactive)
- nuclei count [3]: 106%
- fluorescence slope [4]: -0.422 (inactive)
- NADPH fluorescence slope [5]: -4.6e-05 (inactive)
- slope [6]: 0.00514 (inactive)
- inhibition [7]: 9.11% (inactive)
- inhibition [8]: 22.9% (inactive)

SMILES: CN1CCCC(OC(=O)c2ccc3c(c2)OCCO3)C1 (stereo not drawn)
- cell count [1]: 214
- inhibition [1]: -1.4% (inactive)
- inhibition of aggregation [2]: 23.1% (inactive)
- nuclei count [2]: 102%
- inhibition [3]: -1% (inactive)
- nuclei count [3]: 70.3%
- fluorescence slope [4]: -0.418 (inactive)
- NADPH fluorescence slope [5]: -6.9e-05 (inactive)
- slope [6]: 0.00576 (inactive)
- inhibition [7]: -0.0614% (inactive)
- inhibition [8]: -12.6% (inactive)

SMILES: CC(=O)C1=C(C)NC(C)=C(C(C)=O)C1c1cccs1
- cell count [1]: 466
- inhibition [1]: 3.5% (inactive)
- inhibition of aggregation [2]: -5.6% (inactive)
- nuclei count [2]: 103%
- inhibition [3]: 28.1% (inactive)
- nuclei count [3]: 108%
- fluorescence slope [4]: -0.369 (inactive)
- NADPH fluorescence slope [5]: 2.7e-05 (inactive)
- slope [6]: 0.00356 (inactive)
- inhibition [7]: 1.28% (inactive)
- inhibition [8]: 39.4% (inactive)

SMILES: COc1ccc(-c2nc3c(c(=O)n(C)c(=O)n3C)n2CC2CC(c3ccccc3)=NO2)cc1OC (stereo not drawn)
- cell count [1]: 233
- inhibition [1]: -3.2% (inactive)
- inhibition of aggregation [2]: 5.3% (inactive)
- nuclei count [2]: 87.9%
- inhibition [3]: -3.5% (inactive)
- nuclei count [3]: 86.7%
- fluorescence slope [4]: -0.587 (inactive)
- NADPH fluorescence slope [5]: -2.7e-05 (inactive)
- slope [6]: 0.00673 (inactive)
- inhibition [7]: 29.6% (inactive)
- inhibition [8]: 30.8% (inactive)

SMILES: Cc1nc2ccccc2c2oc(C(=O)NCCCN3CCCC3=O)cc12
- cell count [1]: 472
- inhibition [1]: 1.3% (inactive)
- inhibition of aggregation [2]: -37.4% (inactive)
- nuclei count [2]: 76%
- inhibition [3]: -36.2% (inactive)
- nuclei count [3]: 106%
- fluorescence slope [4]: -0.527 (inactive)
- NADPH fluorescence slope [5]: -2e-05 (inactive)
- slope [6]: 0.00837 (inactive)
- inhibition [7]: 10.3% (inactive)
- inhibition [8]: 7.6% (inactive)

SMILES: CCCOc1cccc(C(=O)Nc2cc(NC(=O)c3ccco3)ccc2OC)c1
- cell count [1]: 436
- inhibition [1]: 3.8% (inactive)
- inhibition of aggregation [2]: 2.3% (inactive)
- nuclei count [2]: 101%
- inhibition [3]: 8.3% (inactive)
- nuclei count [3]: 105%
- fluorescence slope [4]: -0.278 (inactive)
- NADPH fluorescence slope [5]: -2.4e-05 (inactive)
- slope [6]: 0.00685 (inactive)
- inhibition [7]: 2.93% (inactive)
- inhibition [8]: -15% (inactive)

SMILES: O=C(CN(C(=O)CCC(=O)Nc1nccs1)c1ccccc1F)NCC1CCCO1 (stereo not drawn)
- cell count [1]: 343
- inhibition [1]: -0.8% (inactive)
- inhibition of aggregation [2]: 6% (inactive)
- nuclei count [2]: 87.3%
- inhibition [3]: -19.4% (inactive)
- nuclei count [3]: 124%
- fluorescence slope [4]: -0.609 (inactive)
- NADPH fluorescence slope [5]: -1.3e-06 (inactive)
- slope [6]: 0.00439 (inactive)
- inhibition [7]: 8.97% (inactive)
- inhibition [8]: 15.4% (inactive)
